Measured values from article PMC7862700, “An all-to-all approach to the identification of sequence-specific readers for epigenetic DNA modifications on cytosine”.

Key:
Experiment in all cases: DAPPL (digital affinity profiling via proximity ligation, sequencing); 10 mM Tris-HCl pH 7.5, 50 mM NaCl, 1 mM DTT, 4% glycerol, room temperature, 30 min; GST-TFs on glutathione beads, 16-mer random dsDNA library, 0.1% formaldehyde crosslink after washing; high values mean tight binding
FEV = molecular target: T1, FEV (Homo sapiens, UniProt Q99581 1-238); details: protein: recombinant; tags: N-terminal GST; dsDNA, one strand shown
T1 sequence: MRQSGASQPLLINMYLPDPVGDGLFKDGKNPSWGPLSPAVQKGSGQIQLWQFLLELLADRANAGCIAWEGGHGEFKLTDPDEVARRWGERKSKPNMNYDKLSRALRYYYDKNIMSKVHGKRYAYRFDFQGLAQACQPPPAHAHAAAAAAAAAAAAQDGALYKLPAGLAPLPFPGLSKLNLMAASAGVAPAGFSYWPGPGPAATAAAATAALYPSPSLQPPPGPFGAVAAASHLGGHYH
Summary of the method: (§1)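 Pools of DNA-barcoded human transcription factors, expressed in yeast as GST fusions on glutathione beads and combined with a tag-only sample, were incubated with 200 nmole of a 16-mer random double-stranded DNA library. Incubation took 30 min at room temperature in Tris/NaCl/DTT/glycerol buffer and was followed by washing, 0.1% formaldehyde crosslinking, proximity ligation (BsaI/T4 ligase, 1 h, 37 °C), PCR amplification and sequencing on an Illumina NextSeq500. Binding signal is the ratio of a hexamer's read frequency for a factor to its frequency for the tag-only sample.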

ETV5 = ETV5 (Homo sapiens, UniProt P41161 1-510); details: protein: recombinant; tags: N-terminal GST; dsDNA, one strand shown
Summary of the method: as §1

HSF1 = HSF1 (Homo sapiens, UniProt Q00613 1-529); details: protein: recombinant; tags: N-terminal GST; chain copies: 3; dsDNA, one strand shown
Summary of the method: as §1

SPIC = molecular target: T2, SPIC (Homo sapiens, UniProt Q8N5J4 1-248); details: protein: recombinant; tags: N-terminal GST; dsDNA, one strand shown
T2 sequence: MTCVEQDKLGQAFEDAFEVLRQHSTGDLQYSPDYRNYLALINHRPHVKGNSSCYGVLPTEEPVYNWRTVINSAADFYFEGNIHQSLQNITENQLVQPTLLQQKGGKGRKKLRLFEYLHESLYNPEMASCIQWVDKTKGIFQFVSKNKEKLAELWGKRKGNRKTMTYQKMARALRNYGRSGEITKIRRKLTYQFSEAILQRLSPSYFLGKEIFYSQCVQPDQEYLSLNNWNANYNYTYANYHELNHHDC
Summary of the method: as §1

ELF4 = ELF4 (Homo sapiens, UniProt Q99607 1-663); details: protein: recombinant; tags: N-terminal GST; dsDNA, one strand shown
Summary of the method: as §1

ELK4 = molecular target: T3, ELK4 (Homo sapiens, UniProt P28324-2 1-405); details: protein: recombinant; tags: N-terminal GST; dsDNA, one strand shown
T3 sequence: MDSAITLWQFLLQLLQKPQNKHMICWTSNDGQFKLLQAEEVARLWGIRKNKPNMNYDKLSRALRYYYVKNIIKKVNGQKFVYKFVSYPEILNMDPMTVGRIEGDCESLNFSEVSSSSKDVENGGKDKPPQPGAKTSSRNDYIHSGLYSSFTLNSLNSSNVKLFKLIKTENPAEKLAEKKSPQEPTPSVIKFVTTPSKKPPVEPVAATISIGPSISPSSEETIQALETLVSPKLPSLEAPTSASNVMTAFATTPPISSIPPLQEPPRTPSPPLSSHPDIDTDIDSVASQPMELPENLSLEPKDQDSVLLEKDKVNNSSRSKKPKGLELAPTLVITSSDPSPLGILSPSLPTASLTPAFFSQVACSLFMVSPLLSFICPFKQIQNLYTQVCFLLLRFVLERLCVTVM
Summary of the method: as §1

ETV2 = molecular target: T4, ETV2 (Homo sapiens, UniProt O00321 1-342); details: protein: recombinant; tags: N-terminal GST; dsDNA, one strand shown
T4 sequence: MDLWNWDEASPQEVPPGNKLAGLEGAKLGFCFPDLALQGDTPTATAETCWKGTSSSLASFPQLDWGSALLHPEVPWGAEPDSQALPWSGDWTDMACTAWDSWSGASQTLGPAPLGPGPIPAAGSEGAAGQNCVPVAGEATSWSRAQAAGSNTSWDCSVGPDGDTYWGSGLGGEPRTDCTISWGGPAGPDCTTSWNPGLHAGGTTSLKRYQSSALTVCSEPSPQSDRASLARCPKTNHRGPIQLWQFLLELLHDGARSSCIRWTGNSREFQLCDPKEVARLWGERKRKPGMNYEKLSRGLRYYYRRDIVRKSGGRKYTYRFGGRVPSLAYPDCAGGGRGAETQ
Summary of the method: as §1

ELF3 = molecular target: T5, ELF3 (Homo sapiens, UniProt P78545 1-371); details: protein: recombinant; tags: N-terminal GST; dsDNA, one strand shown
T5 sequence: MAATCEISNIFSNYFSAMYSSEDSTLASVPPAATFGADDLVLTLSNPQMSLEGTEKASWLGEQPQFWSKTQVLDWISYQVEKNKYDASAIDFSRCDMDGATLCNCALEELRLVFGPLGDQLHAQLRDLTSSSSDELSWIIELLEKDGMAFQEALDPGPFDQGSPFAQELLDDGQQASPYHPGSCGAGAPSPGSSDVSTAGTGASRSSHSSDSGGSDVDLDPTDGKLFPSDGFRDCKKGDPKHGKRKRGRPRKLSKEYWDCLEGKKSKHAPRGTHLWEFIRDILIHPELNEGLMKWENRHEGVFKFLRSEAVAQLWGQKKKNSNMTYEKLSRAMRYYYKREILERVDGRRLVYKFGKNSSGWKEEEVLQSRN
Summary of the method: as §1

CRX = CRX (Homo sapiens, UniProt O43186 1-299); details: protein: recombinant; tags: N-terminal GST; dsDNA, one strand shown
Summary of the method: as §1

ETV1 = ETV1 (Homo sapiens, UniProt P50549 1-477); details: protein: recombinant; tags: N-terminal GST; dsDNA, one strand shown
Summary of the method: as §1

ERF = molecular target: T6, ERF (Homo sapiens, UniProt P50548 1-548); details: protein: recombinant; tags: N-terminal GST; dsDNA, one strand shown
T6 sequence: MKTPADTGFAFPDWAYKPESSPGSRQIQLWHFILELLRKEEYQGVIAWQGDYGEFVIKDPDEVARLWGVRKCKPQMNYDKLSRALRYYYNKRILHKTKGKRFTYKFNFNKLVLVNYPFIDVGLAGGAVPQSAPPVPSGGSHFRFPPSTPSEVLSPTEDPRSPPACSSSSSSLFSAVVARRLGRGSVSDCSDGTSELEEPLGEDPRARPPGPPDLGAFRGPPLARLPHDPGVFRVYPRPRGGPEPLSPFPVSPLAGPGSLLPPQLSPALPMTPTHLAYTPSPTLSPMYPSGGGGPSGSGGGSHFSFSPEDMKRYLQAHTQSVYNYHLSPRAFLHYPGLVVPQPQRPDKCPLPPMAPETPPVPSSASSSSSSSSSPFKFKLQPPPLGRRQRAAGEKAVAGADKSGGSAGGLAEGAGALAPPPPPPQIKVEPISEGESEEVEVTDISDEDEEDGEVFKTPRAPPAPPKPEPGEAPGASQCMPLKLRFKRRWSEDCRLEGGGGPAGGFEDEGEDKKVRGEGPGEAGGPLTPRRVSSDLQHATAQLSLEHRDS
Summary of the method: as §1

ETV3L = molecular target: T7, ETV3L (Homo sapiens, UniProt Q6ZN32 1-361); details: protein: recombinant; tags: N-terminal GST; dsDNA, one strand shown
T7 sequence: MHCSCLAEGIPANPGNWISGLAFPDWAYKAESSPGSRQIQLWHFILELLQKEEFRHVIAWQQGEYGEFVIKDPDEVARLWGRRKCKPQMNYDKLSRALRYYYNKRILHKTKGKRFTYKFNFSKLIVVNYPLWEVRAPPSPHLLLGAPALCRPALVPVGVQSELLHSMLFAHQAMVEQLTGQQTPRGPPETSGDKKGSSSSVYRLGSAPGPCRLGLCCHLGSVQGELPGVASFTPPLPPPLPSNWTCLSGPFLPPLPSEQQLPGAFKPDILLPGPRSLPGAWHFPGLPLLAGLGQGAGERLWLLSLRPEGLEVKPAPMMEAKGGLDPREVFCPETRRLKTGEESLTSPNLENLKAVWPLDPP
Summary of the method: as §1

ETS2 = molecular target: T8, ETS2 (Homo sapiens, UniProt P15036 1-469); details: protein: recombinant; tags: N-terminal GST; dsDNA, one strand shown
T8 sequence: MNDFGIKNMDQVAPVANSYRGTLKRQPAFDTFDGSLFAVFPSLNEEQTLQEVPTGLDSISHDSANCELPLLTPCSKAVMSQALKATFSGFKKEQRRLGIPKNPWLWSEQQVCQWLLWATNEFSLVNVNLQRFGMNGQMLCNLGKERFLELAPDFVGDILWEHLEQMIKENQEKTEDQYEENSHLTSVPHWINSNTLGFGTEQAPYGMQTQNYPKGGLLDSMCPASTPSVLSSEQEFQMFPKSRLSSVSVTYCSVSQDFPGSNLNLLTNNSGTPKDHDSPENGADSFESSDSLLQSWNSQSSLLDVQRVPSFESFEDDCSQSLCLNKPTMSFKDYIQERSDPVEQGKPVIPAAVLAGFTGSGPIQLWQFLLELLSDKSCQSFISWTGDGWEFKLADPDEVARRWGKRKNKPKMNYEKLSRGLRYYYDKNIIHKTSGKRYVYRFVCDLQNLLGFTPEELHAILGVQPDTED
Summary of the method: as §1

SPDEF = molecular target: T9, SPDEF (Homo sapiens, UniProt O95238 1-335); details: protein: recombinant; tags: N-terminal GST; dsDNA, one strand shown
T9 sequence: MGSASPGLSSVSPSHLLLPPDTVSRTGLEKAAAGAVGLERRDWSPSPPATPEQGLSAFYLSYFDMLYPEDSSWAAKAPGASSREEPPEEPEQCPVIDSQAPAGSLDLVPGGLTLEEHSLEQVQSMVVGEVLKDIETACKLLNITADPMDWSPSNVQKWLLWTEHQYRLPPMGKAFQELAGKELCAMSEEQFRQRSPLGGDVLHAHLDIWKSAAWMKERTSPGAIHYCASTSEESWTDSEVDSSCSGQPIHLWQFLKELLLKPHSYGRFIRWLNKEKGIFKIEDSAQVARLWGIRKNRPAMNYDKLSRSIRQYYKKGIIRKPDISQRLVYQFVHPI
Summary of the method: as §1

ELF5 = molecular target: T10, ELF5 (Homo sapiens, UniProt Q9UKW6-2 1-255); details: protein: recombinant; tags: N-terminal GST; dsDNA, one strand shown
T10 sequence: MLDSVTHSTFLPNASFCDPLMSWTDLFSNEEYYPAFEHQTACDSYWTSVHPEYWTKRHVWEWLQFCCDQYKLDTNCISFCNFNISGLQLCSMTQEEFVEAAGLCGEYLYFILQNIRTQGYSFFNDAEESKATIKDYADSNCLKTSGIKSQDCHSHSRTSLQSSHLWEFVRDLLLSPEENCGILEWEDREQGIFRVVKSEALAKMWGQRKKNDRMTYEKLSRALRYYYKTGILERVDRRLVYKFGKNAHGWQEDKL
Summary of the method: as §1

ETV3 = molecular target: T11, ETV3 (Homo sapiens, UniProt P41162-2 1-143); details: protein: recombinant; tags: N-terminal GST; dsDNA, one strand shown
T11 sequence: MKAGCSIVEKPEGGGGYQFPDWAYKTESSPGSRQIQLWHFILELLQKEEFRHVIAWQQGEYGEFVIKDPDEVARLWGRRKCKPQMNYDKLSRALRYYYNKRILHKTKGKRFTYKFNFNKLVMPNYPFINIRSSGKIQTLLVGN
Summary of the method: as §1

ETV6 = ETV6 (Homo sapiens, UniProt P41212 1-452); details: protein: recombinant; tags: N-terminal GST; dsDNA, one strand shown
Summary of the method: as §1

Sequence of ETV5 (P41161 whole entry): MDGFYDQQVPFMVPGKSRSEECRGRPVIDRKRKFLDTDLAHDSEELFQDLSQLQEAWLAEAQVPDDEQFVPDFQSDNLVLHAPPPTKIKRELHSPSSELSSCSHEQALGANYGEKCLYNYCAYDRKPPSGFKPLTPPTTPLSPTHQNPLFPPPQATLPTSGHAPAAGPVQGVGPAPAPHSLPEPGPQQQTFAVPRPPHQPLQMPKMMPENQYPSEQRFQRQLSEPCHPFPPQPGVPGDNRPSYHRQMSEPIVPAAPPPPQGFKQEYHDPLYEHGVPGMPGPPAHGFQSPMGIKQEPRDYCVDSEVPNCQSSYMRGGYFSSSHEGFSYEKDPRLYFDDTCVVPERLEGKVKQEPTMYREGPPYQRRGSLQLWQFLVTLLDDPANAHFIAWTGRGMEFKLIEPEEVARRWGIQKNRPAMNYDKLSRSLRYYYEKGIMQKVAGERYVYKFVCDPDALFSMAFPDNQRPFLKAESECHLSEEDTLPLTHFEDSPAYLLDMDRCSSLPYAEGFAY
Sequence of ETV6 (P41212 whole entry): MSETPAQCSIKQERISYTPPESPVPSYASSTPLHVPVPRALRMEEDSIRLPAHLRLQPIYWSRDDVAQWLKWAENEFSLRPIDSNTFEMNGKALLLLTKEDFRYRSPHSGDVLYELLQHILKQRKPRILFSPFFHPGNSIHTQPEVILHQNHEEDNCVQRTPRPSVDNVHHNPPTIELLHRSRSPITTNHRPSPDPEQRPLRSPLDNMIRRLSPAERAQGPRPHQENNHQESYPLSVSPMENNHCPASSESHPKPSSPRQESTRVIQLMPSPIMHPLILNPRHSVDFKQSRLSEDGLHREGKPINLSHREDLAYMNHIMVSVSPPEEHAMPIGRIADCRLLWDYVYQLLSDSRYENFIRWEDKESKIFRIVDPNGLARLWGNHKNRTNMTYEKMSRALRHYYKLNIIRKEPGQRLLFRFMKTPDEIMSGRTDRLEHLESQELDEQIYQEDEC
Sequence of ELF4 (Q99607 whole entry): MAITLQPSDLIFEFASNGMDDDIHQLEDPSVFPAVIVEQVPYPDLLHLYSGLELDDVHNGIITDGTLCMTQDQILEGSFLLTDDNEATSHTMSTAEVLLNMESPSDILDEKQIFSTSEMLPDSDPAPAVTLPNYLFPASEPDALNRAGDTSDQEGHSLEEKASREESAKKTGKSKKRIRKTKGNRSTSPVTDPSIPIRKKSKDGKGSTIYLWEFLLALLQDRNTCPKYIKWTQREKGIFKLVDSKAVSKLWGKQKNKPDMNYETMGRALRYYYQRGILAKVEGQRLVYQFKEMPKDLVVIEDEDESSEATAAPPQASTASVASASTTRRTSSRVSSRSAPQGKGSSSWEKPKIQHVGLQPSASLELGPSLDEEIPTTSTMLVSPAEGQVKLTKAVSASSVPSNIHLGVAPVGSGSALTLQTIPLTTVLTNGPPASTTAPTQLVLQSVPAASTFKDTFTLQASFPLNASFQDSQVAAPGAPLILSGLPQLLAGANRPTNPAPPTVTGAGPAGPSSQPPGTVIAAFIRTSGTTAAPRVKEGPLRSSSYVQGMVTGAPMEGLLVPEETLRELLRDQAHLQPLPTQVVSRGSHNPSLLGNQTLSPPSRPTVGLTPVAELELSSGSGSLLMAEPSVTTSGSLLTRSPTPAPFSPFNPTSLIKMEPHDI
Sequence of ETV1 (P50549 whole entry): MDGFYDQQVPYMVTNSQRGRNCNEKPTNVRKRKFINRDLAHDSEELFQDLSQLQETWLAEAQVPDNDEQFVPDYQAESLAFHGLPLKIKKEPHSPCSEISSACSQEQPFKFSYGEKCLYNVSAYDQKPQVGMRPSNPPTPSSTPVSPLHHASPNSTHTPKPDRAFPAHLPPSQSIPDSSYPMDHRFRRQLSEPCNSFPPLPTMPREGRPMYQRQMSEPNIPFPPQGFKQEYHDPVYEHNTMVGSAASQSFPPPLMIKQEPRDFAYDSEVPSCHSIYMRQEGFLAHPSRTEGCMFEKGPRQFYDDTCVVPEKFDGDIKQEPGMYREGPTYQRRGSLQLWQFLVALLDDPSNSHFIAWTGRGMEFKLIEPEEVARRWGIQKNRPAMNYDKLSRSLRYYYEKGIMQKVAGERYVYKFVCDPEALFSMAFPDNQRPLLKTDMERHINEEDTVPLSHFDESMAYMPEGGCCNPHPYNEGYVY
Sequence of CRX (O43186 whole entry): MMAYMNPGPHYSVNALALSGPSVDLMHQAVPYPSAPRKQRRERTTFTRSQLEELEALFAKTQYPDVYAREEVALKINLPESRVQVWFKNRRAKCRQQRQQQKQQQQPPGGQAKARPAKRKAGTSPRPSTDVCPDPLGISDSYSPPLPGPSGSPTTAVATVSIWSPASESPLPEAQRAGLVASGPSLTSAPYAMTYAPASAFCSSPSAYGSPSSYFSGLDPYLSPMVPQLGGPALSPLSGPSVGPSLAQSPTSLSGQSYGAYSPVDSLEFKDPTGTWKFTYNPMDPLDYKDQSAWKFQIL
Sequence of HSF1 (Q00613 whole entry): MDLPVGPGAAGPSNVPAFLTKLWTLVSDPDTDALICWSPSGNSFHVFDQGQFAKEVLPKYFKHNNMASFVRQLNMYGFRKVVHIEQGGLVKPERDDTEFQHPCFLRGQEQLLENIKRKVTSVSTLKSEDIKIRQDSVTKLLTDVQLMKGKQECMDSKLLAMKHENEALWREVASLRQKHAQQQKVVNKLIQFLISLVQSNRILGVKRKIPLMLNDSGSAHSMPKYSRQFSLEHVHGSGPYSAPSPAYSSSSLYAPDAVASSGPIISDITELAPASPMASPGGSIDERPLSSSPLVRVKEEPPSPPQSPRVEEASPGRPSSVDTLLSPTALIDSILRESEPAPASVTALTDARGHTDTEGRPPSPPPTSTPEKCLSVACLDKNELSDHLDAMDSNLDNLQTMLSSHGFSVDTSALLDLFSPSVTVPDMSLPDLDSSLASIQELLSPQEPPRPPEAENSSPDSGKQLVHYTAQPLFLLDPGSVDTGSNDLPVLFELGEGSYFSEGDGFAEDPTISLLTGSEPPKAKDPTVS

| Sequence | binding signal (FEV) | binding signal (ETV5) | binding signal (HSF1) | binding signal (SPIC) | binding signal (ELF4) | binding signal (ELK4) | binding signal (ETV2) | binding signal (ELF3) | binding signal (CRX) | binding signal (ETV1) | binding signal (ERF) | binding signal (ETV3L) | binding signal (ETS2) | binding signal (SPDEF) | binding signal (ELF5) | binding signal (ETV3) | binding signal (ETV6) |
| --- | --- | --- | --- | --- | --- | --- | --- | --- | --- | --- | --- | --- | --- | --- | --- | --- | --- |
| AGCCCT | 1.14 fold enrichment (6-mer frequency, TF over GST control) | 1.08 fold enrichment (6-mer frequency, TF over GST control) | 1.09 fold enrichment (6-mer frequency, TF over GST control) | 1.25 fold enrichment (6-mer frequency, TF over GST control) | 1.06 fold enrichment (6-mer frequency, TF over GST control) | 1.14 fold enrichment (6-mer frequency, TF over GST control) | 1.18 fold enrichment (6-mer frequency, TF over GST control) | 1.1 fold enrichment (6-mer frequency, TF over GST control) | 1.25 fold enrichment (6-mer frequency, TF over GST control) | 1.05 fold enrichment (6-mer frequency, TF over GST control) | 1.11 fold enrichment (6-mer frequency, TF over GST control) | 1.12 fold enrichment (6-mer frequency, TF over GST control) | 1.16 fold enrichment (6-mer frequency, TF over GST control) | 1.07 fold enrichment (6-mer frequency, TF over GST control) | 1.08 fold enrichment (6-mer frequency, TF over GST control) | 1.15 fold enrichment (6-mer frequency, TF over GST control) | 1.11 fold enrichment (6-mer frequency, TF over GST control) |
| GCTCAG | 1.11 fold enrichment (6-mer frequency, TF over GST control) | 1.17 fold enrichment (6-mer frequency, TF over GST control) | 1.13 fold enrichment (6-mer frequency, TF over GST control) | 1.23 fold enrichment (6-mer frequency, TF over GST control) | 1.19 fold enrichment (6-mer frequency, TF over GST control) | 1.22 fold enrichment (6-mer frequency, TF over GST control) | 1.18 fold enrichment (6-mer frequency, TF over GST control) | 1.03 fold enrichment (6-mer frequency, TF over GST control) | 1.41 fold enrichment (6-mer frequency, TF over GST control) | 1.13 fold enrichment (6-mer frequency, TF over GST control) | 1.18 fold enrichment (6-mer frequency, TF over GST control) | 1.16 fold enrichment (6-mer frequency, TF over GST control) | 1.06 fold enrichment (6-mer frequency, TF over GST control) | 1.09 fold enrichment (6-mer frequency, TF over GST control) | 1.01 fold enrichment (6-mer frequency, TF over GST control) | 1.1 fold enrichment (6-mer frequency, TF over GST control) | 1.13 fold enrichment (6-mer frequency, TF over GST control) |
